Tests used:
Assay in all cases: DAPPL (digital affinity profiling via proximity ligation, sequencing); 10 mM Tris-HCl pH 7.5, 50 mM NaCl, 1 mM DTT, 4% glycerol, room temperature, 30 min; GST-TFs on glutathione beads, 16-mer random dsDNA library, 0.1% formaldehyde crosslink after washing; high values mean tight binding
FEV = biological target: T1, FEV (Homo sapiens, UniProt Q99581 1-238); details: protein: recombinant; tags: N-terminal GST; dsDNA, one strand shown
T1 sequence: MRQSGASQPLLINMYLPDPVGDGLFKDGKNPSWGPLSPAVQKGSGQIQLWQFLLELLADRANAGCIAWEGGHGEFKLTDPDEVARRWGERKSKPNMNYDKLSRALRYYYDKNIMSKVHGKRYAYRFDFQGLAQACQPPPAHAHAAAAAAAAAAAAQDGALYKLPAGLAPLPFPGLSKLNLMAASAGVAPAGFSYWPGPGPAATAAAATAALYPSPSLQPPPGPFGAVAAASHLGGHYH
In short: (§1)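 Sequencing on an Illumina NextSeq500 followed washing, crosslinking with 0.1% formaldehyde, proximity ligation (BsaI/T4 ligase, 1 h, 37 °C) and PCR amplification of pools that had been incubated for 30 min at room temperature with 200 nmole of a random double-stranded 16-mer DNA library in Tris/NaCl/DTT/glycerol buffer. Each pool held DNA-barcoded human transcription factors, expressed in yeast as GST fusions and captured on glutathione beads, plus a tag-only sample. Binding signal is a hexamer's read frequency for a factor divided by its frequency in the tag-only sample.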

ETV5 = ETV5 (Homo sapiens, UniProt P41161 1-510); details: protein: recombinant; tags: N-terminal GST; dsDNA, one strand shown
Chain of ETV5 (P41161 whole entry): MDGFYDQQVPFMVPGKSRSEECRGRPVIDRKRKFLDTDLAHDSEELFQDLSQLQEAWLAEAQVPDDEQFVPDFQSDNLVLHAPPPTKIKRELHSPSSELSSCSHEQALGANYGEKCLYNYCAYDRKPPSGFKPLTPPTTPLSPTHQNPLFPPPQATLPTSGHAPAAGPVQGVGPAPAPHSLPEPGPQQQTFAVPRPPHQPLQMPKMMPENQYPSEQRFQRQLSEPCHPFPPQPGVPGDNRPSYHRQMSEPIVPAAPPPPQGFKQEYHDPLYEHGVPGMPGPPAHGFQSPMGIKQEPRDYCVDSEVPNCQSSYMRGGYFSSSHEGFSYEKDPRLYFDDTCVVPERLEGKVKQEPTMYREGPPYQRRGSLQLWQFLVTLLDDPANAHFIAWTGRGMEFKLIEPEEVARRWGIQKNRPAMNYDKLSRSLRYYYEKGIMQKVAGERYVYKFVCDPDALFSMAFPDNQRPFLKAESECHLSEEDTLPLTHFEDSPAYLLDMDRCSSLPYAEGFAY
In short: as §1

HSF1 = HSF1 (Homo sapiens, UniProt Q00613 1-529); details: protein: recombinant; tags: N-terminal GST; chain copies: 3; dsDNA, one strand shown
Chain of HSF1 (Q00613 whole entry): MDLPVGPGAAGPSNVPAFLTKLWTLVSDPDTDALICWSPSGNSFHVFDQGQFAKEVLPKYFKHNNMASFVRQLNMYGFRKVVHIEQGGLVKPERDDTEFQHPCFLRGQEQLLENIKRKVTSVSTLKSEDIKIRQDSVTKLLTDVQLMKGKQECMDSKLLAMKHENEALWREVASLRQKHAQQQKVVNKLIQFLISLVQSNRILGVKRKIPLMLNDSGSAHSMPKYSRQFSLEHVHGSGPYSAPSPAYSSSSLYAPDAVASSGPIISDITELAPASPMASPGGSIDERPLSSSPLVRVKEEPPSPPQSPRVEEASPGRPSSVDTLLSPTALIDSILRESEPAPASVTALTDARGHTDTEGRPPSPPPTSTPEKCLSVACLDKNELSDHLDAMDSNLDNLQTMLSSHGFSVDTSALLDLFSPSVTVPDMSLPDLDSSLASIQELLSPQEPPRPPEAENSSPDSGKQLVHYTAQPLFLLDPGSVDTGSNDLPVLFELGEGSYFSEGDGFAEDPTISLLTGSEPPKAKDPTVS
In short: as §1

SPIC = biological target: T2, SPIC (Homo sapiens, UniProt Q8N5J4 1-248); details: protein: recombinant; tags: N-terminal GST; dsDNA, one strand shown
T2 sequence: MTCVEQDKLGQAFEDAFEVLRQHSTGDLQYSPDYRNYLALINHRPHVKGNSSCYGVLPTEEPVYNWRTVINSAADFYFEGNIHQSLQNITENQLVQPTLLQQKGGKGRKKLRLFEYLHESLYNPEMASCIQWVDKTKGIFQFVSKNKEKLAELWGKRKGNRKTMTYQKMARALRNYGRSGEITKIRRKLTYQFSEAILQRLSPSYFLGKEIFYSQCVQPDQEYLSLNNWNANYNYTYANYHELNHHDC
In short: as §1

ELF4 = ELF4 (Homo sapiens, UniProt Q99607 1-663); details: protein: recombinant; tags: N-terminal GST; dsDNA, one strand shown
Chain of ELF4 (Q99607 whole entry): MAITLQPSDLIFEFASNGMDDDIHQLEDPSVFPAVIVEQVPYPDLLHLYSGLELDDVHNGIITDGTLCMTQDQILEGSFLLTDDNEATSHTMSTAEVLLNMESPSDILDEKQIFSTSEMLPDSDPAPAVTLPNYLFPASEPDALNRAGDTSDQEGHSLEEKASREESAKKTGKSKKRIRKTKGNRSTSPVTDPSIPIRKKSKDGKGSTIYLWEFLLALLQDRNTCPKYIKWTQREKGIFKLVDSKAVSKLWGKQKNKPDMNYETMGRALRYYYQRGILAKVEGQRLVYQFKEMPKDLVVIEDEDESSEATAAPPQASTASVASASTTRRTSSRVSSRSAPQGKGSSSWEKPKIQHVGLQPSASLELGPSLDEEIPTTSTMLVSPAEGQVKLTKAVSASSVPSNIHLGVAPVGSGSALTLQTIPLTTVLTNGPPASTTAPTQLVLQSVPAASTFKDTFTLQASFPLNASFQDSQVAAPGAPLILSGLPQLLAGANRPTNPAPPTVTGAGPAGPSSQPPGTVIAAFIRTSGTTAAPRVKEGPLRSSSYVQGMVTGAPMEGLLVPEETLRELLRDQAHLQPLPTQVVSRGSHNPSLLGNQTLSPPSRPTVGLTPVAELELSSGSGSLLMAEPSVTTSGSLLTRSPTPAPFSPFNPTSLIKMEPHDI
In short: as §1

ELK4 = biological target: T3, ELK4 (Homo sapiens, UniProt P28324-2 1-405); details: protein: recombinant; tags: N-terminal GST; dsDNA, one strand shown
T3 sequence: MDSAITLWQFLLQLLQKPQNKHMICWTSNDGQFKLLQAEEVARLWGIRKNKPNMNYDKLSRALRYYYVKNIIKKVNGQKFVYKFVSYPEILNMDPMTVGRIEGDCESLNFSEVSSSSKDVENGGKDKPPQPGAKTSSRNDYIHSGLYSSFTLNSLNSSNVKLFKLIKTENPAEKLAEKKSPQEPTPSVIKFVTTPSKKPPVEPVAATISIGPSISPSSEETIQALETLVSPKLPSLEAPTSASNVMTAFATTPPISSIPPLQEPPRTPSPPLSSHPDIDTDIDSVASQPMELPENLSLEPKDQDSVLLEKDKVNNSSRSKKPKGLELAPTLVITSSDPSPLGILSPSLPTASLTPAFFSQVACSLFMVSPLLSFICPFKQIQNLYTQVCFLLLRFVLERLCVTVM
In short: as §1

ETV2 = biological target: T4, ETV2 (Homo sapiens, UniProt O00321 1-342); details: protein: recombinant; tags: N-terminal GST; dsDNA, one strand shown
T4 sequence: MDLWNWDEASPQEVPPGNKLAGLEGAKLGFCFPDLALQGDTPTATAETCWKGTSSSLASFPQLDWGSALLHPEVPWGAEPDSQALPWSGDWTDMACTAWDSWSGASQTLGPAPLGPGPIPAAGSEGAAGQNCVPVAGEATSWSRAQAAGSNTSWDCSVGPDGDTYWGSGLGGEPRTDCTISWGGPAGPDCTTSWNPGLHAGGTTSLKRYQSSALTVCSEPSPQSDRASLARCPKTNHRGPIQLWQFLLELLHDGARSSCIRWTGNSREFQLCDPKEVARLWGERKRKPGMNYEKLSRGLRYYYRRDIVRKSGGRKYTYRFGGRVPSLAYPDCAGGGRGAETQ
In short: as §1

ELF3 = biological target: T5, ELF3 (Homo sapiens, UniProt P78545 1-371); details: protein: recombinant; tags: N-terminal GST; dsDNA, one strand shown
T5 sequence: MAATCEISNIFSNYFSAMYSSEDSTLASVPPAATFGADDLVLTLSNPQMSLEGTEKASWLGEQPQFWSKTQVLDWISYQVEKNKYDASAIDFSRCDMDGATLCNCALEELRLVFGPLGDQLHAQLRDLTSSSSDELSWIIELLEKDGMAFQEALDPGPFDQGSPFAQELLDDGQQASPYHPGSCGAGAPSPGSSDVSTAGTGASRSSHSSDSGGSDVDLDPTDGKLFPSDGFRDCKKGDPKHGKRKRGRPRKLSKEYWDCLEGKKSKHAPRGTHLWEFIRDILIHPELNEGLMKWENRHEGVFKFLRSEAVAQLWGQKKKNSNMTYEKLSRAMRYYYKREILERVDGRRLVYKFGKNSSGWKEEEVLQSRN
In short: as §1

CRX = CRX (Homo sapiens, UniProt O43186 1-299); details: protein: recombinant; tags: N-terminal GST; dsDNA, one strand shown
Chain of CRX (O43186 whole entry): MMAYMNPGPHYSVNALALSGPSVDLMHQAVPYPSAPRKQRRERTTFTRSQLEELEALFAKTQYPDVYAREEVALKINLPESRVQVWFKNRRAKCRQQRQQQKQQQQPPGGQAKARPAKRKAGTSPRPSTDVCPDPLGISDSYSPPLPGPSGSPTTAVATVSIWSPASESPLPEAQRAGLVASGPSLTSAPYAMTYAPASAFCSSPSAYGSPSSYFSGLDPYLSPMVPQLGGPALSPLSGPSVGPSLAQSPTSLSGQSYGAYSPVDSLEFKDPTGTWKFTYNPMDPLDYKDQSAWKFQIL
In short: as §1

ETV1 = ETV1 (Homo sapiens, UniProt P50549 1-477); details: protein: recombinant; tags: N-terminal GST; dsDNA, one strand shown
Chain of ETV1 (P50549 whole entry): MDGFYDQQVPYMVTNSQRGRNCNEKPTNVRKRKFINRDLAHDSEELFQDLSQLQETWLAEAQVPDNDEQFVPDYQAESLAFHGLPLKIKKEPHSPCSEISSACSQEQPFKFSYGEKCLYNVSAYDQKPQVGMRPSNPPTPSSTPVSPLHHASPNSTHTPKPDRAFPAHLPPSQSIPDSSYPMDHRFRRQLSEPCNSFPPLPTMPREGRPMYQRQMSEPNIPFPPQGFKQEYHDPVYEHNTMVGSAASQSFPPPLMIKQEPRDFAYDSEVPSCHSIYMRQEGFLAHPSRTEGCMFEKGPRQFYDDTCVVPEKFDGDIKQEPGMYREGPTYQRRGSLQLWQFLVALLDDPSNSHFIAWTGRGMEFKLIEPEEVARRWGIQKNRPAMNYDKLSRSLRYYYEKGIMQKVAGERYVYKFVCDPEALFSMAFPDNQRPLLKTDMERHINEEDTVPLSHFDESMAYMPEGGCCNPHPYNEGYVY
In short: as §1

ERF = biological target: T6, ERF (Homo sapiens, UniProt P50548 1-548); details: protein: recombinant; tags: N-terminal GST; dsDNA, one strand shown
T6 sequence: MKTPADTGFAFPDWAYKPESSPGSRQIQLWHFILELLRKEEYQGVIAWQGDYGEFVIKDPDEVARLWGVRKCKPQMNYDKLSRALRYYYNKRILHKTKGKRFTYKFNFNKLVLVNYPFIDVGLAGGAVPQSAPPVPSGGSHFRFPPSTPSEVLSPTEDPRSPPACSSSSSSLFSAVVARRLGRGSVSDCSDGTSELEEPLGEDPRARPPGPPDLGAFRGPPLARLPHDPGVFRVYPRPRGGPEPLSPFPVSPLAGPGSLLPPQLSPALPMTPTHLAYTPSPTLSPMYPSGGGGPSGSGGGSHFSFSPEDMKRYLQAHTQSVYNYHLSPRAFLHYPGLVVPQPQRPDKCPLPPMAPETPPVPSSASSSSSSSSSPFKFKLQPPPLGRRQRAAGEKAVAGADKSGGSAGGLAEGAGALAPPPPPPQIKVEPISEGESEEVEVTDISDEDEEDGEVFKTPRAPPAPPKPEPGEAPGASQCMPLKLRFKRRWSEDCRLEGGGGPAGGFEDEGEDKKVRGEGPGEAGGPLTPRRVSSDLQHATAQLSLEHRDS
In short: as §1

ETV3L = biological target: T7, ETV3L (Homo sapiens, UniProt Q6ZN32 1-361); details: protein: recombinant; tags: N-terminal GST; dsDNA, one strand shown
T7 sequence: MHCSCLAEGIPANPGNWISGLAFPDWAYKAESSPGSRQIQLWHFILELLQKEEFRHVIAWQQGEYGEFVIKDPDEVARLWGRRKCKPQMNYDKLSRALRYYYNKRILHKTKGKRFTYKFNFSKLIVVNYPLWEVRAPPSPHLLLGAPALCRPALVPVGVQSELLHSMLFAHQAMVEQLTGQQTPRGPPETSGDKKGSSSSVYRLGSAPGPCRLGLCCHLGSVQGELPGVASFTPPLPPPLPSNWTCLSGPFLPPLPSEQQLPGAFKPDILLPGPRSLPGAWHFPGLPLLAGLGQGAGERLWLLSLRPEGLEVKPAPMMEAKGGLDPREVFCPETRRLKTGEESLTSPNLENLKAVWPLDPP
In short: as §1

ETS2 = biological target: T8, ETS2 (Homo sapiens, UniProt P15036 1-469); details: protein: recombinant; tags: N-terminal GST; dsDNA, one strand shown
T8 sequence: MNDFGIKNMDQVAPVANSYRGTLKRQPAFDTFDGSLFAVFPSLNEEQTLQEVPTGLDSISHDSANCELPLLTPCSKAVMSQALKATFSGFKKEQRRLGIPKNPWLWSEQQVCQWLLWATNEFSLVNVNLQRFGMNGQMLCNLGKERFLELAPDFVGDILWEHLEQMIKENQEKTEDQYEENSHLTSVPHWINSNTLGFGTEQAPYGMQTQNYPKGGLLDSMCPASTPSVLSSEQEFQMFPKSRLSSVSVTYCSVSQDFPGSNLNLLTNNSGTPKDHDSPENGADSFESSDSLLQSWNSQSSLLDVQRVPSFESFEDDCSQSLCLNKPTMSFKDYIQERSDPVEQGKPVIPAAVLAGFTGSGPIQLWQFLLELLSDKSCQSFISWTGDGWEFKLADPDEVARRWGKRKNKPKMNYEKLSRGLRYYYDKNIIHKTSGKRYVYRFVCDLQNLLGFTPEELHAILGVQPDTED
In short: as §1

SPDEF = biological target: T9, SPDEF (Homo sapiens, UniProt O95238 1-335); details: protein: recombinant; tags: N-terminal GST; dsDNA, one strand shown
T9 sequence: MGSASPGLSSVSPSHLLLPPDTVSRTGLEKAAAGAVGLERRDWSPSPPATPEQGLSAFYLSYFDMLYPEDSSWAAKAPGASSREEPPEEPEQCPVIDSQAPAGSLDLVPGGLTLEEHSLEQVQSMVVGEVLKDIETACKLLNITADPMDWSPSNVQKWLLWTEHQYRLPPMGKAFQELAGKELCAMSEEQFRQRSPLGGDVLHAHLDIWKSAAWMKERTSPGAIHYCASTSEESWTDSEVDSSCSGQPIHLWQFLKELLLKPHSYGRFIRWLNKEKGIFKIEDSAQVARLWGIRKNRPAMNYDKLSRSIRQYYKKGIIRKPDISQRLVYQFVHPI
In short: as §1

ETV7 = biological target: T10, ETV7 (Homo sapiens, UniProt Q9Y603 1-341); details: protein: recombinant; tags: N-terminal GST; dsDNA, one strand shown
T10 sequence: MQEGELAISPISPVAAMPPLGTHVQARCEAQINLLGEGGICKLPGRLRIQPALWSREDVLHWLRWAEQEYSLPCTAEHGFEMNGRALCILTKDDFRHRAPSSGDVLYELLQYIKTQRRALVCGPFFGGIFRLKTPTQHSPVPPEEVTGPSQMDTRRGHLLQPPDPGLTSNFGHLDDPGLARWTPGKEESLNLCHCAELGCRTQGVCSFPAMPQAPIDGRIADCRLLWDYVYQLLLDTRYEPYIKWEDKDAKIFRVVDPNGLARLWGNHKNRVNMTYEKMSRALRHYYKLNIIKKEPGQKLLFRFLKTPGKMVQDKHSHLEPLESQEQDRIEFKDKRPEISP
In short: as §1

ELF5 = biological target: T11, ELF5 (Homo sapiens, UniProt Q9UKW6-2 1-255); details: protein: recombinant; tags: N-terminal GST; dsDNA, one strand shown
T11 sequence: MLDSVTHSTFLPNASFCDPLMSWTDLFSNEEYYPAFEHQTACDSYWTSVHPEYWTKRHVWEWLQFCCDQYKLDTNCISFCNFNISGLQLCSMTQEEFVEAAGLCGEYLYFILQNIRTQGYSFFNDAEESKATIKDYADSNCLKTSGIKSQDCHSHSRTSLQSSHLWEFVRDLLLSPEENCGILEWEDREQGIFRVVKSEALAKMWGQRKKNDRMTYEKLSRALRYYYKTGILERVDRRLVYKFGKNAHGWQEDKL
In short: as §1

ETV3 = biological target: T12, ETV3 (Homo sapiens, UniProt P41162-2 1-143); details: protein: recombinant; tags: N-terminal GST; dsDNA, one strand shown
T12 sequence: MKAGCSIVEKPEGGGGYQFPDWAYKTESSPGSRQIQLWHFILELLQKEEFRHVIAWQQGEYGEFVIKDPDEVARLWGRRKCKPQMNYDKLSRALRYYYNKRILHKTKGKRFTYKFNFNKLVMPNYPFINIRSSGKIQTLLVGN
In short: as §1

ETV6 = ETV6 (Homo sapiens, UniProt P41212 1-452); details: protein: recombinant; tags: N-terminal GST; dsDNA, one strand shown
Chain of ETV6 (P41212 whole entry): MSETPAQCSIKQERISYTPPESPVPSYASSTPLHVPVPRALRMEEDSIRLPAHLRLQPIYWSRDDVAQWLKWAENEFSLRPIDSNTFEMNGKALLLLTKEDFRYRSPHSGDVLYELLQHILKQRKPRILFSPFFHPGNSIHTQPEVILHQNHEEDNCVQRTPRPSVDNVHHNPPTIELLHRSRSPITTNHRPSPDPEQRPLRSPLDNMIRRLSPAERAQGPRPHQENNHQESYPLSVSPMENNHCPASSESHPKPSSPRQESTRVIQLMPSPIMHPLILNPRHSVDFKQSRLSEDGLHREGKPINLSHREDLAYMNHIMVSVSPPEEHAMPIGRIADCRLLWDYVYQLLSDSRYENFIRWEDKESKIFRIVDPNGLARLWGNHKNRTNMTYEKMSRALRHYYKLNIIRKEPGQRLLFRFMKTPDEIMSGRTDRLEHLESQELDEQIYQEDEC
In short: as §1

With AAATAA the binding signal (FEV) was 1.29 fold enrichment (6-mer frequency, TF over GST control), the binding signal (ETV5) was 1.37 fold enrichment (6-mer frequency, TF over GST control) and the binding signal (HSF1) was 1.48 fold enrichment (6-mer frequency, TF over GST control). For the same sequence, the binding signal (SPIC) was 1.27 fold enrichment (6-mer frequency, TF over GST control), the binding signal (ELF4) was 1.32 fold enrichment (6-mer frequency, TF over GST control) and the binding signal (ELK4) was 1.34 fold enrichment (6-mer frequency, TF over GST control). For the same sequence, the binding signal (ETV2) was 1.28 fold enrichment (6-mer frequency, TF over GST control), the binding signal (ELF3) was 1.43 fold enrichment (6-mer frequency, TF over GST control) and the binding signal (CRX) was 1.71 fold enrichment (6-mer frequency, TF over GST control). The binding signal (ETV1) was 1.3 fold enrichment (6-mer frequency, TF over GST control), the binding signal (ERF) was 1.38 fold enrichment (6-mer frequency, TF over GST control) and the binding signal (ETV3L) was 1.26 fold enrichment (6-mer frequency, TF over GST control). For the same sequence, the binding signal (ETS2) was 1.39 fold enrichment (6-mer frequency, TF over GST control), the binding signal (SPDEF) was 1.25 fold enrichment (6-mer frequency, TF over GST control) and the binding signal (ETV7) was 1.32 fold enrichment (6-mer frequency, TF over GST control). The binding signal (ELF5) was 1.34 fold enrichment (6-mer frequency, TF over GST control), the binding signal (ETV3) was 1.31 fold enrichment (6-mer frequency, TF over GST control) and the binding signal (ETV6) was 1.5 fold enrichment (6-mer frequency, TF over GST control).

Source: article PMC7862700, “An all-to-all approach to the identification of sequence-specific readers for epigenetic DNA modifications on cytosine”
